# High-throughput results as filed in PubChem BioAssay.
# SARS PLpro yeast: blocks SARS-CoV papain-like protease in a yeast assay | S. cerevisiae expressing SARS-CoV PLpro, growth rescue | Potency, µM (top dose mostly 32.9 µM), inactives show at the top dose activity, positive = growth rescue, most hits filed as activators | actives 0.19% (n = 330,000); note: 0% is about no effect; nearly all actives have a fitted effect of over 55% in size
# Pf growth 48h: P. falciparum growth inhibition at 48 hours (one generation) | P. falciparum luciferase growth in erythrocytes, 48 h | Potency, µM (highest dose often 28.7 µM), for inactives: at the highest dose activity change, negative = inhibition, most hits filed as inhibitors | actives 5.9% (n = 310,000); active = well fitted inhibition curve with a large enough effect; inconclusive = small, poorly fitted or top-dose-only effect, or another doubt; inactive = no such curve, though single readings can be large or run the other way; note: % is set by controls: 0 for no effect and ±100 for the full control effect
#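 Here the parasites carry a stable luciferase gene and grow inside erythrocytes in Albumax-based RPMI medium with compound for one erythrocytic cycle. Activity is scored as loss of luminescent signal.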
# NS1 inh: influenza NS1 inhibition | actives 0.4% (n = 270,000) | Potency, µM (series often up to 46.1 µM), for inactives: top-dose activity, positive = more growth; note: actives are rising curves; nearly all actives have a fitted effect of over 50% in size
#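 Growth recovery, yeast-based: influenza A NS1 expressed in S. cerevisiae causes slow growth, and suppressors are detected by OD600. The parent strain without NS1 is used as positive control.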
# Pf growth 96h: P. falciparum growth inhibition at 96 hours. P. falciparum luciferase reporter growth, 96 h. Potency, µM (highest dose often 28.7 µM), for inactives: at the highest dose activity change, negative = inhibition, hits mostly inhibitors. actives 6.9% (n = 320,000); active = well fitted inhibition curve with a large enough effect; inconclusive = small, poorly fitted or top-dose-only effect, or another doubt; inactive = no such curve, though single readings can be large or run the other way; note: % is set by controls: 0 for no effect and ±100 for the full control effect
#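 Readout is luminescence from an integrated firefly luciferase in P. falciparum. Red cells, 2% hematocrit and 0.05% parasitemia final, were cultured with compound through two parasite generations (96 hours) at 37 C, 5% CO2.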
# * marks the source's active call; other numbers are inactive results; ? = inconclusive; . = no result shown; [ ] = another dose, or the depositor's remark. The list is not random: actives were taken first. Their share in the collection is about 10%. Unless noted, calls come from the whole dose curve. Potency is the fitted concentration of half-maximal effect.
SMILES,SARS PLpro yeast,Pf growth 48h,NS1 inh,Pf growth 96h
O=c1[nH]c(N/N=C\c2ccc3c(c2)OCO3)nc2ccccc12,-1%,-76%,8%,-29%
Cc1ccnc(SC2CC(=O)N(c3ccc(C(C)C)cc3)C2=O)n1 (stereo not drawn),-4%,-28%,14%,?
CC(C)OC(=O)CSc1nc(Cc2ccccc2)nc2ccccc12,0%,?,-5%,?
Cn1c2c(c(=O)n(C)c1=O)C(c1cc3c(cc1Br)OCO3)CC(=O)N2 (stereo not drawn),-3%,21%,-9%,9.3µM*
COc1cccc(/C=C2\SC(=S)N(CCCC(=O)N3CCCCC3CCO)C2=O)c1 (stereo not drawn),-4%,?,-34%,3.7µM*
Cc1sc(NC(=O)Cc2ccc3c(c2)OCO3)nc1-c1ccc2c(c1)CCN2C(=O)c1ccc(F)cc1,29%,9.3µM*,17%,5%
COc1ccc(CCNS(=O)(=O)CCNC(=O)c2ccc(OC)cc2)cc1,0%,48%,.,26%
CN1C/C(=C\c2ccc(N3CCOCC3)cc2)C(=O)/C(=C/c2ccc(N3CCOCC3)cc2)C1,10µM*,?,21%,65%
O=S(=O)(c1ccccc1)[C@@]1(c2ccccc2)C[C@@H]2ON=C(c3cccc(-c4ccccc4)c3)[C@@H]2C1,0%,7.4µM*,.,?
Cc1sc(NC(=O)c2ccco2)c(C(c2ccc(F)cc2)N2CCN(C)CC2)c1C (stereo not drawn),2%,?,.,?
O=C(CCCn1cncn1)N1CCCC(N2CCN(c3ccccc3F)CC2)C1 (stereo not drawn),?,0%,-6%,-100%
O=C(CCCN1C(=O)/C(=C/c2ccco2)SC1=S)Nc1ccccc1C(=O)O,-1%,-11%,9%,-6%
COc1ccc2nc(-c3ccccc3)[nH]c2c1,-24%,53%,-44%,12µM*
Cc1cnc(CNC(=O)c2ccc(OC3CCN(C(=O)C4CC4)CC3)cc2)cn1,0%,49%,-1%,?
CC(Oc1ccc(Br)cc1)C(=O)Nc1cc(Cl)ccc1N1CCN(C)CC1 (stereo not drawn),-2%,12µM*,.,12µM*
COc1cccc(NC(=O)N(CCCN2CCOCC2)C(C)c2cc3ccccc3o2)c1 (stereo not drawn),1%[6.58 µM],.,0%,12µM*
COc1ccc([C@]23Cc4ccccc4C(O2)c2c(c4ccc(OC)cc4oc2=O)O3)cc1,?,?,-5%,1.7µM*
COc1ccc(C2CCCN2C(=S)Nc2ccccc2C)cc1OC (stereo not drawn),4%,9.3µM*,.,?
CCC[N+](CC#CCO)(CC#Cc1ccccc1)CCC,0%,?,3%,?
CCCCn1c(C(C)NC(=O)c2cccs2)nc2ccccc21 (stereo not drawn),-2%,?,-11%,33%
CCOc1ccc(CCNC(=O)Cn2nc(C)n3cccc3c2=O)cc1OCC,-3%,-11%,0%,21%
CSCCC(NC(=O)c1ccccc1)C(=O)N/N=C(\C)c1ccccc1 (stereo not drawn),-3%,-77%,0%,-2%
CC(C)NC(=O)c1sc2nc3c(c(-c4cccs4)c2c1N)CN(C)CC3,2%,.,7%,-17%
Cc1ccc2nc(Nc3ccc(Cl)cc3)c3nncn3c2c1,-3%,?,-5%,12%
CC(C)(C)c1ccc(Cn2nnc3c(=O)[nH]c(C4CCN(C(=O)Cc5cccs5)CC4)nc32)cc1,-12%,5.9µM*,8%,.
SMILES,SARS PLpro yeast,Pf growth 48h,NS1 inh,Pf growth 96h
COC(=O)[C@@]12CCCN1[C@H](c1ccc(-c3ccc(OC)cc3)c(OC)c1)[C@@H]1C(=O)N(C)C(=O)[C@@H]12,2%,13µM*,.,12µM*
CCN1/C(=C/c2ccc3cc(C)cc(C)c3[n+]2CC)Sc2cc(C)ccc21,-25%,12µM*,.,2%
CN(C)c1nc(NCc2ccccc2)nc(N/N=C/c2ccc3c(c2)OCO3)n1,-10%,12µM*,-1%,?
O=C(C1=C[C@H](c2ccccc2)C[C@H](OCc2ccc(CO)cc2)O1)N1CCN(Cc2ccccc2)CC1,-1%,?,-7%,?
CCN(C(=O)COC(=O)c1ccc2c(c1)OCO2)c1ccc(F)cc1,-2%,.,.,.
COC(=O)C1CCN(c2cnccn2)CC1,0%,58%,0%,?
OC(COC(c1ccccc1)c1ccccc1)CN1CCN(c2ccccn2)CC1 (stereo not drawn),5%,?,-3%,?
CC(C)c1ccc(NC(=S)NC2CCN(Cc3ccccc3)CC2)cc1,-10%,10µM*,-3%,?
CCCn1c(=O)c2c(nc3n2CCCN3Cc2ccccc2)n(C)c1=O,-3%,?,-15%,13µM*
COc1cccc(C2c3c(oc4ccc(Cl)cc4c3=O)C(=O)N2c2cc(C)on2)c1OC (stereo not drawn),?,9%,?,8.3µM*
CCC(C(=O)Nc1cccnc1)c1ccccc1 (stereo not drawn),6%,27%,-6%,-19%
O=C(NNC(=O)c1cccnc1SCc1cccc([N+](=O)[O-])c1)c1ccccn1,-2%,5.2µM*,-1%,98%
COc1ccc(C)cc1NC(=O)c1nnn(Cc2cccc(C(F)(F)F)c2)c1N,-7%,-2%,.,13µM*
Cc1ccc(CNC(=O)c2ccc(F)c(S(=O)(=O)N3CCOCC3)c2)cc1,-1%,?,.,-2%
COc1cccc(C2=NN(C(=O)c3ccco3)C(O)(C(F)(F)F)C2)c1 (stereo not drawn),-2%,4.1µM*,2%,-22%
COc1ccc(C(c2nnnn2Cc2ccccc2)N2CCN(C(=O)c3ccco3)CC2)cc1 (stereo not drawn),-2%,?,-8%,.
Cc1ccc(C2NC(=O)c3c(sc4c3CCN(C)C4)N2)o1 (stereo not drawn),-6%,.,-33%,3.7µM*
COc1cc(-c2cc(OC)c3c(C)oc(C)c3c(=O)c2)ccc1O,-2%,?,-23%,3.7µM*
C=CCn1c(SCCOc2ccc(OC)cc2)nnc1C(C)NC(=O)c1ccc(OC)cc1 (stereo not drawn),17%,.,3%,6.6µM*
CCOc1ccc2nc(N3C(=O)/C(=C/c4ccccc4)NC3=S)sc2c1,3%,21%,-17%,4.7µM*
COc1ccccc1N(C)S(=O)(=O)c1ccc(C(=O)OCC(N)=O)cc1,-1%,-19%,.,-30%[5.75 µM]
CCOC(=O)C1CCN(c2c(NCCCN3CCCCC3)c(=O)c2=O)CC1,2%,-6%,-1%,19%
CCOC(=O)c1nc(C)nc(Sc2n[nH]c(-c3ccccc3)n2)c1C,0%,10µM*,-7%,?
CC1CN(c2ccc(S(=O)(=O)N3CCCC3)cn2)CC(C)O1 (stereo not drawn),0%,1%,1%,8%
CCOC(=O)c1cc(-c2ccccc2)sc1NC(=O)CC,-5%,5.2µM*,-11%,2.3µM*
CCCCC(C(=O)NC1CCCC1)N(C(=O)c1snc(C(N)=O)c1N)c1ccc(F)cc1 (stereo not drawn),-4%,?,8%,5.9µM*
CCCC1=NN(c2ccc([N+](=O)[O-])cc2)C(=O)/C1=C/N(C)C,-6%,40%,-12%,3%
